Reference: PubChem BioAssay AID1159580 (chemical genetic matrix, 2015)
Several values for one entry are separate records, joined by “and”; a condition that tells them apart may be missing. Identical values can stand only once. The whole screen tested about 5,500 compounds, of which about 2,000 (36%) were called active. Not shown: some 18% with an inconclusive outcome. Rule as the data show it: active = normalized growth mostly below about 0.91 (no sharp cut-off); inconclusive = no clear call, values can overlap the other calls; inactive = mostly above about 0.92. The list shows a part of the results.

Experiment: chemical genetic growth profiling, strain panel (AID 1159580);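 also: tested at 20 µM; growth read once vehicle control cultures reached saturation at 30 °C; 1 = growth at the plate median or of vehicle wells; lower values mean less growth of the strain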
Settings: S. cerevisiae deletion strains, growth OD

Measured: normalized growth

O=C(O)CCCc1ccccc1
inactive: locus YAL021C, strain ccr4, stronger effect = lower value 0.962 | locus YAL026C, strain drs2, stronger effect = lower value 0.989 | locus YAL030W, strain snc1, stronger effect = lower value 0.988 | locus YBL061C, strain skt5, stronger effect = lower value 0.991 | locus YBR009C, strain hhf1, stronger effect = lower value 0.988 | locus YBR021W, strain FUR4, stronger effect = lower value 0.955 | locus YBR023C, strain chs3, stronger effect = lower value 0.994 | locus YBR171W, strain sec66, stronger effect = lower value 0.975 | locus YBR229C, strain ROT2, stronger effect = lower value 0.999 | locus YBR231C, strain swc5, stronger effect = lower value 1 | locus YBR279W, strain paf1, stronger effect = lower value 0.974 | locus YCL011C, strain gbp2, stronger effect = lower value 0.98 | locus YCL016C, strain dcc1, stronger effect = lower value 0.985 | locus YCL029C, strain bik1, stronger effect = lower value 0.982 | locus YCL069W, strain vba3, stronger effect = lower value 0.981 | locus YCR088W, strain abp1, stronger effect = lower value 0.973 | locus YDL005C, strain med2, stronger effect = lower value 0.979 | locus YDL035C, strain GPR1, stronger effect = lower value 1.01 | locus YDL040C, strain nat1, stronger effect = lower value 0.989 | locus YDL074C, strain BRE1, stronger effect = lower value 1 | locus YDL101C, strain DUN1, stronger effect = lower value 1 | locus YDL185W, strain tfp1, stronger effect = lower value 0.948 | locus YDL192W, strain arf1, stronger effect = lower value 0.996 | locus YDR001C, strain nth1, stronger effect = lower value 0.977 | locus YDR069C, strain doa4, stronger effect = lower value 1 | locus YDR101C, strain arx1, stronger effect = lower value 0.941 | locus YDR137W, strain rgp1, stronger effect = lower value 1 | locus YDR150W, strain NUM1, stronger effect = lower value 0.998 | locus YDR159W, strain sac3, stronger effect = lower value 0.981 | locus YDR162C, strain NBP2, stronger effect = lower value 1 | locus YDR195W, strain ref2 1.04 | locus YDR297W, strain sur2, stronger effect = lower value 0.991 | locus YDR318W, strain mcm21, stronger effect = lower value 0.986 | locus YDR334W, strain swr1, stronger effect = lower value 0.978 | locus YDR335W, strain msn5, stronger effect = lower value 0.988 | locus YDR388W, stronger effect = lower value 0.999 | locus YDR392W, strain spt3, stronger effect = lower value 0.963 | locus YDR502C, strain sam2, stronger effect = lower value 0.981 | locus YEL003W, strain gim4, stronger effect = lower value 0.986 | locus YEL037C, strain rad23, stronger effect = lower value 0.989 | locus YEL061C, strain CIN8 (second series), stronger effect = lower value 0.983 | locus YEL061C, strain CIN8, stronger effect = lower value 0.999 | locus YER015W, strain faa2, stronger effect = lower value 1 | locus YER016W, strain bim1, stronger effect = lower value 0.989 | locus YER110C, stronger effect = lower value 1 | locus YER111C, strain swi4, stronger effect = lower value 0.992 | locus YER155C, strain BEM2 (second series), stronger effect = lower value 1.01 | locus YER155C, strain BEM2, stronger effect = lower value 0.975 | locus YER167W, strain BCK2, stronger effect = lower value 1 | locus YFR010W, strain ubp6, stronger effect = lower value 0.997 | locus YGL078C, strain dbp3, stronger effect = lower value 0.933 | locus YGL086W, strain mad1, stronger effect = lower value 0.97 | locus YGL167C, strain pmr1, stronger effect = lower value 0.995 | locus YGL173C, strain kem1, stronger effect = lower value 0.997 | locus YGL227W, strain vid30, stronger effect = lower value 0.977 | locus YGL240W, strain doc1, stronger effect = lower value 1 | locus YGL248W, strain PDE1, stronger effect = lower value 0.997 | locus YGL253W, strain hxk2, stronger effect = lower value 0.974 | locus YGR135W, strain pre9, stronger effect = lower value 1.04 | locus YGR229C, strain SMI1, stronger effect = lower value 1.01 | locus YGR252W, strain gcn5, stronger effect = lower value 0.939 | locus YHR013C, strain ard1, stronger effect = lower value 1.01 | locus YHR027C, strain rpn1, stronger effect = lower value 1.01 | locus YHR079C, strain IRE1 (second series), stronger effect = lower value 0.975 | locus YHR094C, strain hxt1, stronger effect = lower value 0.995 | locus YHR129C, strain ARP1, stronger effect = lower value 0.993 | locus YHR142W, strain chs7, stronger effect = lower value 0.988 | locus YHR200W, strain rpn10, stronger effect = lower value 0.996 | locus YIL066C, strain RNR3, stronger effect = lower value 0.999 | locus YIL073C, strain SPO22, stronger effect = lower value 1.06 | locus YIR030C, strain dcg1, stronger effect = lower value 0.988 | locus YJL092W, strain hpr5, stronger effect = lower value 0.985 | locus YJL095W, strain BCK1 (second series), stronger effect = lower value 0.989 | locus YJL115W, strain asf1, stronger effect = lower value 0.986 | locus YJL129C, strain trk1, stronger effect = lower value 0.983 | locus YJL134W, strain LCB3, stronger effect = lower value 1.01 | locus YJL154C, strain vps35, stronger effect = lower value 0.976 | locus YJL164C, strain tpk1, stronger effect = lower value 0.987 | locus YJL166W, strain qcr8, stronger effect = lower value 0.992 | locus YJL168C, strain set2, stronger effect = lower value 0.998 | locus YJL187C, strain SWE1 (second series), stronger effect = lower value 0.99 | locus YJL187C, strain SWE1, stronger effect = lower value 0.99
1 (inactive) and 0.818 (active): locus YHR030C, strain SLT2, stronger effect = lower value
active: locus YHR079C, strain IRE1, stronger effect = lower value 0.801 | locus YIL125W, strain kgd1, stronger effect = lower value 0.892
0.998 (inactive) and 0.811 (active): locus YJL095W, strain BCK1, stronger effect = lower value
